Assay results as given in PMC7862700, “An all-to-all approach to the identification of sequence-specific readers for epigenetic DNA modifications on cytosine”.

Assays:
Experiment in all cases: DAPPL (digital affinity profiling via proximity ligation, sequencing); 10 mM Tris-HCl pH 7.5, 50 mM NaCl, 1 mM DTT, 4% glycerol, room temperature, 30 min; GST-TFs on glutathione beads, 16-mer random dsDNA library, 0.1% formaldehyde crosslink after washing; high values mean tight binding
[1] = biological target: T1, FEV (Homo sapiens, UniProt Q99581 1-238); settings: protein: recombinant; tags: N-terminal GST; dsDNA, one strand shown
T1 sequence: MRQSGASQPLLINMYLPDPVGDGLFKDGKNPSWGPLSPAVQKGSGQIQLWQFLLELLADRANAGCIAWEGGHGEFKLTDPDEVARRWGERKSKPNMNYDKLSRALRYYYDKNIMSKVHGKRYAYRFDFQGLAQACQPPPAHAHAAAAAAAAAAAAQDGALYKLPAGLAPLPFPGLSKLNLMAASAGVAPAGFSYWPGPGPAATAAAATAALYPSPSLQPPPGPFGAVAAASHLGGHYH
Outline: (§1)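 Yeast served to express human transcription factors as GST fusions, which were then captured on glutathione beads and labelled with DNA barcodes. Pooled with a tag-only sample, they were incubated with 200 nmole of a 16-mer random double-stranded DNA library for 30 min at room temperature in Tris/NaCl/DTT/glycerol buffer, washed, crosslinked with 0.1% formaldehyde, ligated by proximity, amplified by PCR and sequenced. Dividing each hexamer's read frequency for a factor by its frequency for the tag-only sample gives the binding signal.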

[2] = biological target: ETV5 (Homo sapiens, UniProt P41161 1-510); settings: protein: recombinant; tags: N-terminal GST; dsDNA, one strand shown
Outline: as §1

[3] = biological target: HSF1 (Homo sapiens, UniProt Q00613 1-529); settings: protein: recombinant; tags: N-terminal GST; chain copies: 3; dsDNA, one strand shown
Outline: as §1

[4] = biological target: T2, SPIC (Homo sapiens, UniProt Q8N5J4 1-248); settings: protein: recombinant; tags: N-terminal GST; dsDNA, one strand shown
T2 sequence: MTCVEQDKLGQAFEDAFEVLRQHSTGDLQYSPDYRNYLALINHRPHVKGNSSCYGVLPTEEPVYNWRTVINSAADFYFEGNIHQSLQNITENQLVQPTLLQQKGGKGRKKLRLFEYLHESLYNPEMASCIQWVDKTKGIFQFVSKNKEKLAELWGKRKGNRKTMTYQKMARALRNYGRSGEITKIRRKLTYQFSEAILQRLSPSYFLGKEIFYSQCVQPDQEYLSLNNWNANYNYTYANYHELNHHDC
Outline: as §1

[5] = biological target: ELF4 (Homo sapiens, UniProt Q99607 1-663); settings: protein: recombinant; tags: N-terminal GST; dsDNA, one strand shown
Outline: as §1

[6] = biological target: T3, ELK4 (Homo sapiens, UniProt P28324-2 1-405); settings: protein: recombinant; tags: N-terminal GST; dsDNA, one strand shown
T3 sequence: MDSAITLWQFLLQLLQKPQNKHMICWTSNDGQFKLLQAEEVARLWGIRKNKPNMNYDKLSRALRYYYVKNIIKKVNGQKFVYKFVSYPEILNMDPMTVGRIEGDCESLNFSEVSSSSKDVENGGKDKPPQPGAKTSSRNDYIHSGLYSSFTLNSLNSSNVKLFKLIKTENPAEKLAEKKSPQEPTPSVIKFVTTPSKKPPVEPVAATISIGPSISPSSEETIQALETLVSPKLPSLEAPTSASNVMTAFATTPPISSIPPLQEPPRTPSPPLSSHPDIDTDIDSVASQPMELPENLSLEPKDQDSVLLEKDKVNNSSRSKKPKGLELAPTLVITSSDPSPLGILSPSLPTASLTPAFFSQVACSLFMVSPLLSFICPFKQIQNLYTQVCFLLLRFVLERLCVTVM
Outline: as §1

[7] = biological target: T4, ETV2 (Homo sapiens, UniProt O00321 1-342); settings: protein: recombinant; tags: N-terminal GST; dsDNA, one strand shown
T4 sequence: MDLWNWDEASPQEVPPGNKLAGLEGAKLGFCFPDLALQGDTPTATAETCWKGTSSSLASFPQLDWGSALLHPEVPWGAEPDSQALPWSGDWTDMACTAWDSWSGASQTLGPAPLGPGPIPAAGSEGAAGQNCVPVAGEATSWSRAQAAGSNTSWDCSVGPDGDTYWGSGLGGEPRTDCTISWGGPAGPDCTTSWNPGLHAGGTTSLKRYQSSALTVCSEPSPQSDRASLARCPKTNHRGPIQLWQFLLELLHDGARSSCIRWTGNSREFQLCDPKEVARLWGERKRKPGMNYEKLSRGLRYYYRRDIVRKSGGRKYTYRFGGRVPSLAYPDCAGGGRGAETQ
Outline: as §1

[8] = biological target: T5, ELF3 (Homo sapiens, UniProt P78545 1-371); settings: protein: recombinant; tags: N-terminal GST; dsDNA, one strand shown
T5 sequence: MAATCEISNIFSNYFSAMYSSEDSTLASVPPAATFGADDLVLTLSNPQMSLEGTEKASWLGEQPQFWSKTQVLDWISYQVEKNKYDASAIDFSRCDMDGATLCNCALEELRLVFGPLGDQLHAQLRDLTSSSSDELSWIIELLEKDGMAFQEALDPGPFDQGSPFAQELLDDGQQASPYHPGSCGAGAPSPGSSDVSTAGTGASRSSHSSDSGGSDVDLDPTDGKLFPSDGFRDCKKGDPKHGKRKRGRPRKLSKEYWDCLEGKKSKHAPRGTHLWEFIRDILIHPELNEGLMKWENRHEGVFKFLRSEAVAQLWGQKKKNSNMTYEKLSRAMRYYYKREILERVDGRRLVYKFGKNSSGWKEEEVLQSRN
Outline: as §1

[9] = biological target: CRX (Homo sapiens, UniProt O43186 1-299); settings: protein: recombinant; tags: N-terminal GST; dsDNA, one strand shown
Outline: as §1

[10] = biological target: ETV1 (Homo sapiens, UniProt P50549 1-477); settings: protein: recombinant; tags: N-terminal GST; dsDNA, one strand shown
Outline: as §1

Sequence of ETV1 (P50549 whole entry): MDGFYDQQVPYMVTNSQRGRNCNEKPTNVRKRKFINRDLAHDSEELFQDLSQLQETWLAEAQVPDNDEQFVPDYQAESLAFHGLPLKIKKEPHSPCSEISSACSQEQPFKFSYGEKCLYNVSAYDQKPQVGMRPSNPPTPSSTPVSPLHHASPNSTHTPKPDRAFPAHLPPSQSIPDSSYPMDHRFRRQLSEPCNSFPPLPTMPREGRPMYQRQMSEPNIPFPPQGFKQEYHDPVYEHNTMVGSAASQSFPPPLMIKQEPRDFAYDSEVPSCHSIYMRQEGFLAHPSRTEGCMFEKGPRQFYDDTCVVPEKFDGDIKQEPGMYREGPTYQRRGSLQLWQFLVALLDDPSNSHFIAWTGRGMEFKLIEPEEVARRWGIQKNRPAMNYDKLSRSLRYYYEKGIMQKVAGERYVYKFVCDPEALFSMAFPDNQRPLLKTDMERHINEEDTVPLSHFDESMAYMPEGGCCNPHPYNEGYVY
Sequence of ELF4 (Q99607 whole entry): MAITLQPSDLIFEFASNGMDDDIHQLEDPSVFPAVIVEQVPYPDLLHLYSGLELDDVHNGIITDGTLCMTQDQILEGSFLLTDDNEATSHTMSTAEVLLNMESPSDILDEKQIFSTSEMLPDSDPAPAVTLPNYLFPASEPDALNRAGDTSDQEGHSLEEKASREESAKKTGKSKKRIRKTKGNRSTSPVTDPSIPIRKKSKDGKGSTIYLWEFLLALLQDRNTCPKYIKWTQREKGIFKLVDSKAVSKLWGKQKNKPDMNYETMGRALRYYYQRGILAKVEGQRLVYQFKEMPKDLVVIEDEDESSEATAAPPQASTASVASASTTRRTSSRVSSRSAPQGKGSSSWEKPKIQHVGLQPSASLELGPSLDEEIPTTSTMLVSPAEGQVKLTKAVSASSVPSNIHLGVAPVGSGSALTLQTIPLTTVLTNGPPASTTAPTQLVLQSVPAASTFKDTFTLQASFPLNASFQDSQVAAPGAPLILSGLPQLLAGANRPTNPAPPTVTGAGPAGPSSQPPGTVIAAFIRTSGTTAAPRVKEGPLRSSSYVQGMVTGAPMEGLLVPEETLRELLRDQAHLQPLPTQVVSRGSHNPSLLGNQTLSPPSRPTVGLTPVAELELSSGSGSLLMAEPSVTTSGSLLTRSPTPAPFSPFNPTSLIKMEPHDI
Sequence of HSF1 (Q00613 whole entry): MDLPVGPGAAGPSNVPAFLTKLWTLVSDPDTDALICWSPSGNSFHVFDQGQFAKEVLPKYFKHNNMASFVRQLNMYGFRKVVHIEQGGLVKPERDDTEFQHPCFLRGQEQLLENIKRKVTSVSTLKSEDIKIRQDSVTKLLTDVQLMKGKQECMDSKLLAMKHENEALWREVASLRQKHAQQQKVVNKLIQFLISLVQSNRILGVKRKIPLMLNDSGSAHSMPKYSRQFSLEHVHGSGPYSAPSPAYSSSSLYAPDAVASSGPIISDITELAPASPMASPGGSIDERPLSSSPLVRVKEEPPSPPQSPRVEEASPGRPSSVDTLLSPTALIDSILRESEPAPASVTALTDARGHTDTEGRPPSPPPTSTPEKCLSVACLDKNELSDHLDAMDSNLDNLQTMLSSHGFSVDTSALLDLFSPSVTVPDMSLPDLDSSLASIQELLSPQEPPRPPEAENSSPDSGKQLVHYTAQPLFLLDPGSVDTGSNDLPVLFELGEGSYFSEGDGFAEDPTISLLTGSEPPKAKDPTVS
Sequence of CRX (O43186 whole entry): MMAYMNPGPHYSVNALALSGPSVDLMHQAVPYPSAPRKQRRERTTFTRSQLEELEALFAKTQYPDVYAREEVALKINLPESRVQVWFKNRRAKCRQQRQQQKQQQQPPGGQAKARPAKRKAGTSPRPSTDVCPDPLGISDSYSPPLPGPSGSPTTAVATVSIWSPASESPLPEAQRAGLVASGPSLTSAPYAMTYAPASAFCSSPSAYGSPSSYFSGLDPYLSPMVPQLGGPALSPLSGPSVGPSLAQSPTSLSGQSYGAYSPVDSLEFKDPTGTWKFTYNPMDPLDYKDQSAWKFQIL
Sequence of ETV5 (P41161 whole entry): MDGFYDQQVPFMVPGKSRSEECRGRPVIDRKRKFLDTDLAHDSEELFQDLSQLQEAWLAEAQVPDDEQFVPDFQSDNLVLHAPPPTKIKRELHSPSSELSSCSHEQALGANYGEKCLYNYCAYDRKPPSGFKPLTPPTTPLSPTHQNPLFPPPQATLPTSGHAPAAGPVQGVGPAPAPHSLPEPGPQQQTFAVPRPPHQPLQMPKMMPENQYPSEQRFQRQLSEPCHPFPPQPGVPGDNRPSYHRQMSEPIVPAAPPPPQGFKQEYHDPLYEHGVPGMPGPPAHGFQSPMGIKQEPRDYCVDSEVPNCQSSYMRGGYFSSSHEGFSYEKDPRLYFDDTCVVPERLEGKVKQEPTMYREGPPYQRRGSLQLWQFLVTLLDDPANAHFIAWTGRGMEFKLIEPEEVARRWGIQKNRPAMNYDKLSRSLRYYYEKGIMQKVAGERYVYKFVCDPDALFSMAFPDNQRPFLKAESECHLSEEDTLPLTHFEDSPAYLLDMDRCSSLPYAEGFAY

## CTGGTT
[1]
  binding signal: 1.19 fold enrichment (6-mer frequency, TF over GST control)
[2]
  binding signal: 1.36 fold enrichment (6-mer frequency, TF over GST control)
[3]
  binding signal: 1.24 fold enrichment (6-mer frequency, TF over GST control)
[4]
  binding signal: 1.43 fold enrichment (6-mer frequency, TF over GST control)
[5]
  binding signal: 1.33 fold enrichment (6-mer frequency, TF over GST control)
[6]
  binding signal: 1.46 fold enrichment (6-mer frequency, TF over GST control)
[7]
  binding signal: 1.2 fold enrichment (6-mer frequency, TF over GST control)
[8]
  binding signal: 1.22 fold enrichment (6-mer frequency, TF over GST control)
[9]
  binding signal: 1.22 fold enrichment (6-mer frequency, TF over GST control)
[10]
  binding signal: 1.3 fold enrichment (6-mer frequency, TF over GST control)
